Reference: PubChem BioAssay (Tox21)
Records with an inconclusive call do not appear. A call without a number means that no potency is given here. Calls of active or inactive are those of the source. The call rests on the fitted dose curve; in most records, active means well fitted inhibition curve with a large enough effect in the repeat runs; inconclusive means weak or mixed curves; inactive means flat fitted curve, though single readings scatter.

Biological target: Luciferin 4-monooxygenase (Photinus pyralis) (UniProt P08659)
Experiment: qHTS assay to identify small molecule inhibitors of firefly luciferase (AID 1224835); further: nearly all actives have a fitted effect of over 25% in size
Details: purified P. pyralis luciferase, luminescence inhibition; series mostly up to 115 µM
Source text: U.S. Tox21 Program National Center for Advancing Translational Sciences [NCATS] NIH Chemical Genomics Center [NCGC] U.S. Environmental Protection Agency [EPA] National Institutes of Environmental Health Sciences [NIEHS] National Toxicology Program [NTP] U.S. Food and Drug Administration [FDA] Tox21 Assay Overview: Firefly (Photinus pyralis) luciferase is one of the most commonly used transcriptional reporters. Firefly luciferase reporter-gene assays are generally considered one of the most sensitive assay types (Wood, 1995; Wood, 1998). However, it was initially observed, in 1991, by Thompson et al., that compounds that resemble the substrates of firefly luciferase (FLuc) can act as competitive inhibitors of the enzyme, and that these compounds, upon interaction with luciferase in the cell, can actually stabilize the protein and increase its half-life. Previous profiling work by other groups to determine the prevalence of compounds that affect FLuc enzymatic activity (PubChem AID 411) identified that ~3% of the MLSMR library (then at ~72K) inhibited FLuc. […] Thus the Tox21 10K library is profiled for activity against FLuc using a biochemical assay of purified FLuc and KM concentrations of FLuc substrates (D-luciferin and ATP).
These assay plates were then treated with 23nL of compound or DMSO using a Kalypsys pin tool, which allows for delivery of a 6-point interplate titration of each compound to the assay plate (quantitative HTS.) 1 uL of firefly luciferase mix (containing 50 mM Tris acetate, pH 7.6, 0.04 uM P. pyralis luciferase, 0.01% Tween, 0.05% BSA and dH2O) was then delivered by FRD to each well. Luciferase activity was then measured using a ViewLux CCD imager.

Sequence of Luciferin 4-monooxygenase (Photinus pyralis) (P08659 whole entry, looked up): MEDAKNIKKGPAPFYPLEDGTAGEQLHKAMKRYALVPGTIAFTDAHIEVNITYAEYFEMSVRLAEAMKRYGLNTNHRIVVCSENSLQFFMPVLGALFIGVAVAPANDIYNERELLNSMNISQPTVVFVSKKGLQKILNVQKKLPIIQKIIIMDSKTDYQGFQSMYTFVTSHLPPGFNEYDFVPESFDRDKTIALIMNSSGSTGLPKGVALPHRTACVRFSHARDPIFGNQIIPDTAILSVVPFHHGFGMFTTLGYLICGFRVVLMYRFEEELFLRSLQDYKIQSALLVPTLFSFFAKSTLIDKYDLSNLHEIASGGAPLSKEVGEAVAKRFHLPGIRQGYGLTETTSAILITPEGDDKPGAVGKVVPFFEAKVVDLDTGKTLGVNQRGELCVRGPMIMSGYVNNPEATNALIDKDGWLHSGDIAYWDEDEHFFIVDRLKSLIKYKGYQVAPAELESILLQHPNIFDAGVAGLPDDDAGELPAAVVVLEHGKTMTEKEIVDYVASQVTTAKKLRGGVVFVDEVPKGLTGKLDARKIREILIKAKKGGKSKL

Compound | Potency
COS(=O)(=O)c1ccc(C)cc1 | inactive
O=C(O)C1C2CCC(O2)C1C(=O)O (stereo not given) | inactive
Nc1c(Oc2ccccc2)cc(O)c2c1C(=O)c1ccccc1C2=O | 3.09 µM (active)
ClCc1ccccc1CCl | inactive
Oc1ccc(I)cc1 | inactive
CCOC(=O)c1ccccc1S(=O)(=O)NC(=O)Nc1nc(Cl)cc(OC)n1 | inactive
CC(=O)/C=C/c1ccc2c(c1)OCO2 | 45 µM (active)
Clc1ccc(CCC(Cn2ccnc2)Sc2c(Cl)cccc2Cl)cc1 (stereo not given) | inactive
CC1(C)CC/C(=C/c2ccc(Cl)cc2)C1(O)Cn1cncn1 (stereo not given) | inactive
ClC(Cl)=C(Cl)Cl | inactive
C[As+](C)(C)CC(=O)[O-] | inactive
O=CC(Br)(Br)Br | 17.8 µM (active)
CCSC(C)CC1CC(=O)C(/C(CC)=N/OC/C=C/Cl)=C(O)C1 (stereo not given) | inactive
C=CC(=O)OCC(COC(=O)C=C)(COC(=O)C=C)COC(=O)C=C | inactive
CC(=[OH+])/C=C(/C)[O-].CC(=[OH+])/C=C(\C)[O-].CC(=[OH+])/C=C(\C)[O-].[Fe] | 39.9 µM (active)
Cn1cc(C2=C(c3cn(C4CCN(Cc5ccccn5)CC4)c4ccccc34)C(=O)NC2=O)c2ccccc21 | inactive
ClC(Cl)=C(c1ccc(Cl)cc1)c1ccc(Cl)cc1 | inactive
CCCCCCCCCC[N+](C)(C)CCCCCCCCCC | inactive
NC(=O)c1ccc(N)nc1 | inactive
Cc1cc(C)cc(OP(=O)(Oc2cc(C)cc(C)c2)Oc2cc(C)cc(C)c2)c1 | inactive

Compound | Potency
CC(=O)O[C@H]1CC[C@@]2(C)C(=CC[C@@H]3[C@@H]2CC[C@]2(C)C(=O)CC[C@@H]32)C1 | inactive
Oc1ccc(C2(c3ccc(O)cc3)c3ccccc3-c3ccccc32)cc1 | inactive
CC1(C)[C@H](C(=O)O[C@H](C#N)c2cccc(Oc3ccccc3)c2)[C@@H]1/C=C(\Cl)C(F)(F)F | inactive
O=C1NCN(c2ccccc2)C12CCN(CC1COc3ccccc3O1)CC2 (stereo not given) | inactive
Oc1ccc2ccc3cccc4ccc1c2c34 | 79.6 µM (active)
C[CH2][Hg][N]1C(=O)C2C(C1=O)C1(Cl)C(Cl)=C(Cl)C2(Cl)C1(Cl)Cl (stereo not given) | 5.35 µM (active)
ClC1=C(Cl)C2(Cl)C3C(Cl)C=CC3C1(Cl)C2(Cl)Cl (stereo not given) | inactive
CCOCn1c(-c2ccc(Cl)cc2)c(C#N)c(Br)c1C(F)(F)F | inactive
CC(Cc1ccc(C(C)(C)C)cc1)CN1C[C@@H](C)O[C@@H](C)C1 (stereo not given in full) | inactive
CCCCCCCCCCCCCN1CC(C)OC(C)C1 (stereo not given) | inactive
CC1(c2ccc(Oc3ccccc3)cc2)OC(=O)N(Nc2ccccc2)C1=O (stereo not given) | inactive
Clc1ccc(CSC(Cn2ccnc2)c2ccc(Cl)cc2Cl)cc1 (stereo not given) | inactive
ClCc1ccc(Cl)cc1Cl | inactive
CC[C@H](C)[C@H]1O[C@]2(C=C[C@@H]1C)C[C@@H]1C[C@@H](C/C=C(\C)[C@@H](O[C@H]3C[C@H](OC)[C@@H](O[C@H]4C[C@H](OC)[C@@H](O)[C@H](C)O4)[C@H](C)O3)[C@@H](C)/C=C/C=C3\CO[C@@H]4[C@H](O)C(C)=C[C@@H](C(=O)O1)[C@]34O)O2 | inactive
FC(F)(F)c1cccc(C2=CCN(CCc3ccc4ccccc4c3)CC2)c1 | inactive
[CH3][Hg][Cl] | 5.62 µM (active)
C=COCCCl | inactive
CCOC(=O)OC1=C(c2cc(C)ccc2C)C(=O)NC12CCC(OC)CC2 (stereo not given) | inactive
Oc1cc(Cl)c(Cl)c(Cl)c1 | inactive
COc1ccc([N+](=O)[O-])cc1O | inactive
